# Compound activity (PubChem)
# Sampled rows, rich in hits. Any-hit rate of the full collection: about 7.4%.
# hDAT+cocaine – human DAT dopamine uptake with cocaine, either direction; LLC-PK1 hDAT cells, [14C]-dopamine uptake with cocaine IC80; actives deviate in either direction; B-score at 10 µM; 110,000 tested, 1.3% active; AID 449768;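 active means Z score or B-score, a plate-position-corrected score, falls beyond the plate's 99.7% confidence bounds, in either direction; inactive means both scores lie inside the 99.7% bounds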;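 further: scored against the spread of the other compound wells on the same plate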
# D1 allo mod – allosterically modulates the human D1 dopamine receptor; 58,000 tested, 5.9% active; HEK293 D1, CRE-luciferase, dopamine EC30 potentiation; actives deviate in either direction; B-score at 10 µM; P21728;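 active means luminescence count or its row- and column-corrected plate score outside the 99.7% band of the plate's sample wells, on either side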
# M1 ag – agonists of M1 muscarinic receptor; CHO-M1 cells, Fluo-4 calcium fluorescence, agonist mode; hits give high values; B-score at 10 µM; 64,000 tested, 3% active; AID 626;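 active means fluorescence rise, raw or as B-score row- and column-corrected plate score, outside the 99.7% band of its plate's samples, either direction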
# M1 antag – antagonists of rat M1 muscarinic receptor; P08482; CHO-M1 cells, Fluo-4 calcium, ACh EC80 antagonist mode; hits give low values; B-score at 10 µM; 64,000 tested, 3.4% active;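 active means calcium fluorescence response, raw or row-and-column corrected B-score, differing from the plate sample mean either way at a set confidence level, mostly lower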
# Target sequence (P08482 whole entry, looked up): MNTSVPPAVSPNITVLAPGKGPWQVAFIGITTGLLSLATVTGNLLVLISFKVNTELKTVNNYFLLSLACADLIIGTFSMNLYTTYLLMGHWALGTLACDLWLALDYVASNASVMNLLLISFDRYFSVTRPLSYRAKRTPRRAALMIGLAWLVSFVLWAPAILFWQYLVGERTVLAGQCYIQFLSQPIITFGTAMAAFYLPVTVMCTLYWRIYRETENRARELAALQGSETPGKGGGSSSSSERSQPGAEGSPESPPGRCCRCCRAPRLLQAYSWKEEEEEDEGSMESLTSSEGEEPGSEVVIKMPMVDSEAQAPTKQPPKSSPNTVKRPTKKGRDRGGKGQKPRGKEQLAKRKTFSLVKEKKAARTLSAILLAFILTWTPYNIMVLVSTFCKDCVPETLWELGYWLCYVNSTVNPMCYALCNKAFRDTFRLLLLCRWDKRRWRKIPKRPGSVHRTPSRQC
# FXIa mix inh – blocks human factor XIa in pooled compound mixtures. AID 680. P03951. 62,000 tested, 0.19% active. inhibition, % at 5 µM. purified FXIa, fluorogenic substrate;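 further: each value is inhibition by a whole ten-compound pool holding the compound; 0% = enzyme with no mixture and 100% = wells lacking enzyme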
# FXIIa inh mix – blocks human factor XIIa in pooled compound mixtures; P00748; inhibition, % at 5 µM; purified FXIIa, fluorogenic substrate; 62,000 tested, 0.2% active; AID 684;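 further: 0% = enzyme without compound and 100% = no enzyme blank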
# D1 mod confirm – D1 receptor (human) allosteric modulation, confirmed; shares compounds with D1 allo mod; HEK293 D1 CRE-luciferase, dopamine EC30 potentiation; hits give high values; luminescence at 10 µM; 2,200 tested, 88% active; AID 642;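 active means luminescence in either of two replicates above the same-plate mean plus 3 SD of the low-dose dopamine control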
# D1 no dopamine – activates D1 CRE-luciferase signal without dopamine present; shares compounds with D1 allo mod; HEK293 D1 CRE-luciferase, luminescence, no dopamine; hits give high values; luminescence at 10 µM; 1,900 tested, 0.8% active; AID 646; in the data active means luminescence above about 3900
# Isoprot counter – counter-screen for D1 modulators: isoproterenol response in HEK293 cells. 2,200 tested, 63% active. calls only at 10 µM. shares compounds with D1 allo mod. HEK293 D1 CRE-luciferase, isoproterenol EC30 counter-screen;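 active means luminescence in either replicate above plate mean of wells with a partly effective reference agonist dose plus 3 SD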;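 further: isoproterenol raises cAMP through native beta-adrenoceptor Gs so signal bypasses D1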
# * marks the source's active call; other numbers are inactive results; i = inactive; · = no result given; + = active, no number. Unless noted, no stated cut-off is given here; in the data, active means inhibition above about 20% (passing the limit was not always enough); inactive means the rest.
SMILES,hDAT+cocaine,D1 allo mod,M1 ag,M1 antag,FXIa mix inh,FXIIa inh mix,D1 mod confirm,D1 no dopamine,Isoprot counter
CCC(Cc1ccccc1)NC(=O)CN(C)S(=O)(=O)c1ccc2c(c1)c(=O)n(C)c(=O)n2C (configuration not stated),-1.5,·,·,·,·,·,·,·,·
Nc1c(C(=O)c2ccc(F)cc2)oc2ccccc12,-0.041,11*,0.065,0.018,·,·,24288*,1764,+
O=C(CSCc1c(Cl)cccc1Cl)NCc1cccnc1,-0.18,·,·,·,·,·,·,·,·
CCOC(=O)c1c(NC(=O)c2cc(C(C)C)on2)sc(C(C)=O)c1C,-0.43,·,·,·,·,·,·,·,·
CSc1nc2c(c(=O)n1Cc1ccccc1)SC(C)C2 (configuration not stated),0.43,5.4*,1.1,-0.73,·,·,8668*,1704,+
Clc1cccc(Cl)c1/C=C/c1nc2ccccc2[nH]1,-0.026,·,·,·,·,·,·,·,·
CCOc1ccc(OCC)c(NC(=O)CN2CCN(C(=O)c3ccco3)CC2)c1,0.015,26*,-0.17,-0.0043,2,-5,4124,1704,i
CCOCCn1c(SCc2ccc(F)cc2)nc2c1c(=O)[nH]c(=O)n2C,-0.23,-0.047,0.6,-0.29,-9,2,·,·,·
CCCN(CCC)CC(=O)NCC1(c2ccccc2)CCOCC1,-0.39,·,·,·,·,·,·,·,·
CCOc1c(S(=O)(=O)N2CCCC2)ccc(Cl)c1Cl,0.41,12*,0.086,0,1,0,11948*,1540,+
CCOC(=O)c1[nH]c(CSc2nnc(-c3ccc(OC)cc3)o2)c(C(=O)OCC)c1C,-0.53,4.8*,-0.9,0.33,7,-7,13216*,1404,+
Cn1cnc2c1c(=O)n(Cc1ccccc1)c(=O)n2C,-1.2,·,0.5,0.037,-3,-2,·,·,·
COc1ccc(C(=O)NCc2cn3c(C)csc3n2)cc1OC,0.032,8.3*,0.35,-0.17,·,·,15440*,1644,+
COCCN1CN(S(=O)(=O)c2ccccc2)c2nc3ccccc3nc21,-0.84,6.6*,-1.1,1.3,10,5,9164*,1496,+
CC1CC2(CC(C)(C(=O)CSc3nc4ccccc4s3)OC2=O)C(=O)O1 (configuration not stated),-0.6,0.76,-0.23,-0.8,2,3,·,·,·
CCc1[nH]nc2c1C(c1cccnc1)C(C#N)=C(N)O2 (configuration not stated),-0.52,0.7,0.64,0.012,2,3,·,·,·
O=c1[nH]c2ccsc2c(=O)n1-c1ccc(F)c(Cl)c1,0.17,8.3*,0,1,10,5,14224*,1628,+
Cc1cccc(C)c1NC(=O)C1(NC(=O)c2cnccn2)CCCCC1,-1.5,-0.28,0.18,0.12,0,9,·,·,·
O=C(CCSc1nc2ccccc2o1)N1CCOCC1,0.024,3.6*,-0.35,0.17,6,19,7988*,1548,i
O=C(Nc1ccc(Cl)cc1C(=O)NCc1cccnc1)c1ccco1,0.41,10*,1.3,0.074,4,-17,16768*,1484,+
COC(=O)C[C@H]1c2cc(C(F)(F)F)ccc2S(=O)(=O)N1Cc1ccc(OC)cc1,0.72,·,·,·,·,·,·,·,·
CCC1(C)Cc2c(c(=O)n(-c3ccccc3)c3ncnc(N)c23)CO1 (configuration not stated),-0.26,5.5*,0.13,0.2,3,16,10848*,·,i
N#Cc1c2c(nc(N)c1-c1ccccc1)CCCCC2,-0.74,4.5*,-0.61,0.72,8,-3,7208*,1532,i
CC(Nc1nc(N2CCCCC2)nc2ccccc12)c1ccccc1 (configuration not stated),-0.048,·,·,·,·,·,·,·,·
Cn1c(=O)[nH]c(=O)c2c1nc(N(CCO)Cc1ccccc1)n2CCCc1ccccc1,·,·,0.36,-0.18,13,-4,·,·,·
